PubChem BioAssay (Tox21)
Inconclusive results are not listed. The source made the active and inactive calls. Unless noted, calls follow the shape of the dose curve; as a rule, active = well fitted curve in the direction sought with a large enough effect in the repeat runs; inconclusive = weak or mixed curves; inactive = no such curve, though single readings can be large; an effect the other way counts as inactive or inconclusive.

How the values were obtained:
[1] = qHTS assay to identify small molecule antagonists of the constitutive androstane receptor (CAR) signaling pathway - cell viability counter screen (AID 1224837); also: series mostly up to about 92 µM; nearly all actives have a fitted effect of over 45% in size
Method in brief: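 Cells are seeded, rested 4 hr at 37 C/5% CO2, dosed with compound (15-point series) and 50 nM CITCO, incubated a further 23 hr, and then CellTiter-Fluor reagent is added before fluorescence is read. The line is HepG2 with stable hCAR and CYP2B6-2.2kb.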

[2] = qHTS assay to identify small molecule antagonists of the estrogen related receptor signaling pathway with the pleiotropic PPARgamma coactivator (PGC) from Tox21 10K library - cell viability counter screen (AID 1224840; active = well fitted cell-killing curve with a large enough effect in the repeat runs, not every such curve was filed as active; also: nearly all actives have a fitted effect of over 40% in size)
Method in brief: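 Cell viability is measured by CellTiter-Fluor fluorescence in PGC/ERR cells that receive compounds after a 6-hour attachment period and are then incubated 17.5 hours at 37 C.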

[3] = target: Thyrotropin receptor (Homo sapiens) (UniProt P16473); test: qHTS assay to identify small molecule agonists of the thyroid stimulating hormone receptor (TSHR) signaling pathway (AID 1224843; calls by dose curve; also: nearly all actives have a fitted effect of over 45% in size)
Chain of Thyrotropin receptor (Homo sapiens) (P16473 whole entry, looked up): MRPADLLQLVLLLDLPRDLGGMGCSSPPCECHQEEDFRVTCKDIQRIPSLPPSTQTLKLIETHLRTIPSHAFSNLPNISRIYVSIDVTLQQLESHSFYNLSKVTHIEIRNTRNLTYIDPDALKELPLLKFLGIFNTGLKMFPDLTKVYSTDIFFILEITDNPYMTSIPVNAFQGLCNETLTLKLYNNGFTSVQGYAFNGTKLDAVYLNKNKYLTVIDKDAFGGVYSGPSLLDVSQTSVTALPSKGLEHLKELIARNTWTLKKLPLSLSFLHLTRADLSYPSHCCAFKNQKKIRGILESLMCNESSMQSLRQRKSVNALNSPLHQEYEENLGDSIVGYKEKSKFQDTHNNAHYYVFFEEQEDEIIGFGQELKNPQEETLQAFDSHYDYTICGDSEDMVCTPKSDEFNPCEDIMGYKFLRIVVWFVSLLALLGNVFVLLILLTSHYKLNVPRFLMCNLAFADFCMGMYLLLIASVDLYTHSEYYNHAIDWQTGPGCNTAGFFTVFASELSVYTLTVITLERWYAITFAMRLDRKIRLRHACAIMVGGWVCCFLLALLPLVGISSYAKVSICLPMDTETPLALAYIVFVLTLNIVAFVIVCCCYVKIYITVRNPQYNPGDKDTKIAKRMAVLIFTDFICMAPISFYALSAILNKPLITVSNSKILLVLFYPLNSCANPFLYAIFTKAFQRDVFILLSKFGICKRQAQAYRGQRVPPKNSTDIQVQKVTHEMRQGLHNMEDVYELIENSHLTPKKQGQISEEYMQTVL
Method in brief: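 Agonist-mode screen: TSHR HEK293 cells received test chemicals for half an hour at room temperature, then HTRF cAMP detection reagents for one hour prior to fluorescence measurement. Each chemical ran as a 15-concentration series, triplicated.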

[4] = qHTS assay to identify small molecule agonists of the hypoxia (HIF-1) signaling pathway - cell viability counter screen (AID 1224844; calls by dose curve; also: nearly all actives have a fitted effect of over 50% in size)
Method in brief: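 Viability counter screen: HRE-bla ME-180 cells plated 5 hrs before compound addition, treated 17 hrs at 37C and 5% CO2, then CellTiter-Glo added after the FRET reporter read; luminescence after 30 min.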

[5] = qHTS assay to identify small molecule agonists of H2AX (AID 1224845; active = well fitted activation curve with a large enough effect in the signal ratio in the repeat runs, not every such curve was filed as active; the % refers to the signal ratio)
Method in brief: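 Wild-type CHO-K1 cells, plated overnight, exposed 3hr at 37C to 15 concentrations (0.76% DMSO final). Lysed, then HTRF anti-pH2AX (S139) cryptate and anti-H2AX-d2 antibodies, 24 hr room temperature; 665/620 nm emission read.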

[6] = qHTS assay to identify small molecule agonists of H2AX - cell viability counter screen (AID 1224847; calls by dose curve; also: top concentration of the series differs between compounds; nearly all actives have a fitted effect of over 30% in size)
Method in brief: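 Compounds tested at 15 concentrations were incubated 3 hr at 37C with wild-type CHO-K1 cells; cellular ATP-based luminescence (CellTiter-Glo) indicated viability.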

[7] = qHTS RealTime-Glo MT Cell Viability Assay in HepG2 cells - 24 hour (AID 1224867); also: nearly all actives have a fitted effect of over 50% in size
Method in brief: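 Tox21 10K library screened in qHTS format on HepG2 cells carrying RealTime-Glo reagents. Compounds were added after a 5 h preincubation, and the luminescent signal from continuous culture was measured repeatedly during 40 h treatment.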

[8] = qHTS RealTime-Glo MT Cell Viability Assay in HEK293 cells - 32 hour (AID 1224868); also: top concentration of the series differs between compounds; nearly all actives have a fitted effect of over 50% in size
Method in brief: (§1)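 Luminescence generated by NanoLuc from substrate produced by living HEK293 cells served as the viability signal. Each value reflects the reading at its stated time point during continuous 40 h compound exposure at 37 C.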

[9] = A CellTox Green Cytotoxicity Assay to monitor cytotoxicity in HEK293 cells - 0 hour (AID 1224869); also: nearly all actives have a fitted effect of over 50% in size
Method in brief: (§2)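 Dead-cell fluorescence measured kinetically: asymmetric cyanine dye, HEK293, 600 cells/well, 5 h settle, 23 nL cpd/DMSO, 37 C, reads 0–40 h every 8 h.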

[10] = qHTS RealTime-Glo MT Cell Viability Assay in HepG2 cells - 40 hour (AID 1224870); also: nearly all actives have a fitted effect of over 50% in size
Method in brief: (§3)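 HepG2 cells (600/well) mixed with RealTime-Glo MT reagent, settled 5 h at 37 C/5% CO2 before compound addition. Nonlytic NanoLuc luminescence from viable-cell prosubstrate reduction read repeatedly during 40 h treatment at 37 C.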

[11] = qHTS RealTime-Glo MT Cell Viability Assay in HEK293 cells - 16 hour (AID 1224872)
Method in brief: as §1

[12] = qHTS RealTime-Glo MT Cell Viability Assay in HepG2 cells - 8 hour (AID 1224873); also: nearly all actives have a fitted effect of over 55% in size
Method in brief: as §3

[13] = qHTS assay to identify small molecule agonists of the hypoxia (HIF-1) signaling pathway (AID 1224846; active = well fitted activation curve with a large enough effect in the signal ratio in the repeat runs, not every such curve was filed as active; the % refers to the signal ratio)
Method in brief: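 Agonist mode reporter screen. ME-180 cells stably expressing bla under HRE control received test compounds in DMSO for 17 hrs (37C, 5% CO2), and beta-lactamase activity was then detected with the CCF4-AM FRET substrate.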

[14] = A CellTox Green Cytotoxicity Assay to monitor cytotoxicity in HEK293 cells - 40 hour (AID 1224871); also: nearly all actives have a fitted effect of over 45% in size
Method in brief: as §2

[15] = target: Nuclear receptor subfamily 1 group I member 3 (Homo sapiens) (UniProt Q14994); test: qHTS assay to identify small molecule antagonists of the constitutive androstane receptor (CAR) signaling pathway (AID 1224838);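 also: HepG2 cells stably expressing hCAR with CYP2B6 luciferase reporter stimulated by CITCO; nearly all actives have a fitted effect of over 40% in size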
Chain of Nuclear receptor subfamily 1 group I member 3 (Homo sapiens) (Q14994 whole entry, looked up): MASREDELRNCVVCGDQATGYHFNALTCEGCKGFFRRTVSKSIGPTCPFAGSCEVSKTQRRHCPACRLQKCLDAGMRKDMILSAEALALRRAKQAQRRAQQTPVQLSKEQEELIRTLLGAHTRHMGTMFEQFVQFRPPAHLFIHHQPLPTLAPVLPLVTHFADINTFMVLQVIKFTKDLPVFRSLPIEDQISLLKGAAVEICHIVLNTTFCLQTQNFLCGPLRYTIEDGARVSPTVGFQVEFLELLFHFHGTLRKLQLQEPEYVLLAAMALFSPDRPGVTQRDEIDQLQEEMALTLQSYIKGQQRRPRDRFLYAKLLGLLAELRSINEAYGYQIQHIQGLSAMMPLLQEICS
Method in brief: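 Luminescence from a CYP2B6-2.2kb promoter reporter in hCAR-expressing HepG2 cells reflects CAR signaling. Cells received compounds at 15 concentrations and 50 nM CITCO (final), then incubated 24 h at 37 C/5% CO2.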
% is scaled to controls: 0 for no effect and ±100 for the full control effect.

CC(C)=CCC[C@H](C)CC=O
inactive: Potency [1] | Potency [2] | Potency [3] | Potency [4] | Potency [5] | Potency [6] | Potency [7] | Potency [8] | Potency [9] | Potency [10] | Potency [11] | Potency [12]

CC(C=O)c1ccccc1 (stereo unspecified)
inactive: Potency [1] | Potency [2] | Potency [4] | Potency [5] | Potency [13] | Potency [7] | Potency [9] | Potency [10] | Potency [14] | Potency [11] | Potency [12]

O=C(N[C@H](CO)[C@H](O)c1ccc([N+](=O)[O-])cc1)C(Cl)Cl
inactive: Potency [1] | Potency [15] | Potency [2] | Potency [4] | Potency [5] | Potency [6] | Potency [7] | Potency [9] | Potency [10] | Potency [14] | Potency [12]

C/C(=C\c1ccc(C(=O)O)cc1)c1ccc2c(c1)C(C)(C)CCC2(C)C
inactive: Potency [1] | Potency [2] | Potency [3] | Potency [5] | Potency [13] | Potency [6] | Potency [7] | Potency [8] | Potency [9] | Potency [10] | Potency [14] | Potency [11] | Potency [12]

COc1cc2ncnc(Nc3cccc(Cl)c3)c2cc1OC
inactive: activity change, negative = cytotoxicity [1] -20.1% [at 19 µM] | viability change, negative = cytotoxic [2] -14.4% [at 19 µM] | activation [3] -0.89% [at 19 µM] | activity change, negative = cytotoxicity [4] -10.3% [at 15.8 µM] | activation (H2AX phosphorylation) [5] 1.29% [at 31.6 µM] | activation [13] 0.103% [at 15.8 µM] | activity change, negative = cytotoxicity [7] -0.467% [at 15.8 µM] | activity change, negative = cytotoxic [8] 0.667% [at 15.8 µM] | cytotoxicity [9] -7.5% [at 15.8 µM] | activity change, negative = cytotoxic [10] 25.7% [at 15.8 µM] | cytotoxicity increase [14] -0.731% [at 15.8 µM] | activity change, negative = cytotoxicity [11] -3.69% [at 15.8 µM]

C=CC(=O)OCCOC1C2CCC1C1CC=CC12 (stereo unspecified)
inactive: activity change, negative = cytotoxicity [1] -0.771% [at 19 µM] | viability change, negative = cytotoxic [2] -0.314% [at 19 µM] | activation [3] -1.28% [at 19 µM] | activity change, negative = cytotoxicity [4] 4.59% [at 15.8 µM] | activation (H2AX phosphorylation) [5] -0.772% [at 31.6 µM] | activation [13] 0.329% [at 15.8 µM] | activity change, negative = cytotoxicity [6] 1.49% [at 31.6 µM] | activity change, negative = cytotoxicity [7] 3.51% [at 15.8 µM] | activity change, negative = cytotoxic [8] 0.499% [at 15.8 µM] | cytotoxicity [9] -3.9% [at 15.8 µM] | activity change, negative = cytotoxic [10] 5.7% [at 15.8 µM] | cytotoxicity increase [14] -0.257% [at 15.8 µM] | activity change, negative = cytotoxicity [11] -2.12% [at 15.8 µM]

C=C(C)C1CCC(C)CC1O (stereo unspecified)
inactive: Potency [1] | Potency [2] | Potency [3] | Potency [4] | Potency [5] | Potency [13] | Potency [6] | Potency [7] | Potency [8] | Potency [9] | Potency [10] | Potency [14] | Potency [11] | Potency [12]
